Measured values published in PubChem BioAssay (NCI).
Compounds without any hit were thinned out: in the full panel of roughly 83,000, 20% have a hit.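 For each line, cells grew in 96-well plates with the test compound present at a single concentration for 48 hours.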 Unmarked numbers belong to inactive results. The source made the active and inactive calls. How the source made its calls: active means growth percent below 10; inactive means the rest.

What follows are molecules tested on MDA-MB-468 breast (assay: NCI-60 one-dose screen, 48 h (100 = growth as untreated, 0 = no growth, -100 = all killed)). Details: 10 µM unless noted.
`O=C(/C=C/C=C/c1csc(Br)n1)NO` showed a growth of 99.7%. `Cc1noc(C)c1C(=O)OCc1coc2ccccc2c1=O` showed a growth of 24.5%. For `c1ccc(-c2cc(-c3cc(-c4ccccc4)on3)no2)cc1`, the growth was 84.9%. `CCOC(=O)c1cc2c(n1Cc1cc(OC)cc(OC)c1Br)-c1nc(NC(C)=O)sc1CCC2` showed a growth of 77.7%. `Cc1ccc(CS/C(=C\c2ccc([N+](=O)[O-])cc2)C(=O)c2ccc(F)cc2)cc1` showed a growth of 81.1%. With `O=C(/C=C(/C=C/c1cccc2[nH]ccc12)OB(F)F)/C=C/c1cccc2[nH]ccc12` the growth was -57% (active). With `COc1ccc(/C(C)=N/NC(=O)c2ccc(S(C)(=O)=O)cc2)cc1OC` the growth was 95.7%. Work on `CC1=NOCC(=O)N1` yielded a growth of 95.9%. `CCN(CC)CCN1C(=O)c2cccc3c(/C=C/CN4C(=O)c5cccc6cccc(c56)C4=O)ccc(c23)C1=O` was tested, and the growth was 99.2%. With `CC1(C)OC2COC3(C(=O)O)OC(C)(C)OC3C2O1` (stereo not given) the growth was 93.6%. Work on `O=c1cc(Cl)[nH]c(=O)[nH]1` yielded a growth of 101%. `COc1ccccc1/C=C/C(=O)Nc1ccc(F)cc1` gave a growth of 105%. For `Clc1ccc2oc3c(OCCCn4ccnc4)c4ccccc4nc3c2c1`, the growth was 66.5%. `COc1cc2c(cc1O)c(=O)n(CCN(C)C)c1c3cc4c(cc3ncc21)OCO4` was tested, and the growth was -57.9% (active). For `N=C(N)N=Nc1ccc(NN=C(N)N)c2ccccc12`, the growth was -27.2% (active). Molecule `Cc1ccc(-c2cc(-c3nnc(SCC(=O)c4ccccc4)o3)c3ccccc3n2)cc1` has a growth of 115%. With `COc1ccc(/C=C2\CCCC3=C2NC(N)=NC3c2ccc(OC)cc2)cc1` (stereo not given) the growth was -5.61% (active). Molecule `CC1CC2Oc3ccc(Cl)cc3C(=O)N2O1` (stereo not given) has a growth of 94.5%. In the case of `Cc1ccc(S(=O)(=O)Nc2cccc3[nH]c(C(F)(F)F)nc23)cc1`, the growth was 5.86% (active). `COC(=O)c1ccc2[nH]c(O)c(C(=Nc3ccc(N(C)C(=O)CN4CCN(C)CC4)cc3)c3ccc4c(c3)OCO4)c2c1` gave a growth of 38.3%. `CC(C)(C)OC(=O)N1C=C/C(=C\Cn2cc(-c3ccccc3)nn2)CC1` showed a growth of 26.4%. Molecule `Cc1ccc(-c2cc(C(=O)N3N=C(c4ccc(N)cc4)CC3c3ccc(Cl)cc3)c3ccccc3n2)cc1` (stereo not given) has a growth of 14.1%. For `CC(C)(c1ccccc1)c1cc(O)c(C(C)(C)c2ccccc2)cc1O`, the growth was 26.4%. `O=C(OCC(O)(CO)C(=O)NC12CC3CC(CC(C3)C1)C2)c1ccc(Cl)cc1` (stereo not given) gave a growth of 100%. In the case of `CCc1cccc2c3c(sc12)C(c1ccc(Cl)cc1)C(C#N)=C(/N=C/c1ccc(Cl)cc1)O3` (stereo not given), the growth was -16.3% (active). `COc1ccc(/C=C(\C#N)c2cc3ccccc3n2C(C)=O)cc1` showed a growth of 58.8%. For `Cn1c(=O)n(C)c2cc(CNCCNc3ccnc4cc(Cl)ccc34)ccc21`, the growth was 59.4%. Molecule `N#CC1=C(c2ccc(Cl)cc2)Nc2c(c(-c3ccc(Cl)cc3)nn2-c2ccccc2)C12C(=O)Nc1ccc(Cl)cc12` (stereo not given) has a growth of 52.9%. With `CN(C)CCOc1nc2c3cc([N+](=O)[O-])ccc3nn2c2ccccc12` the growth was 60.2%. `CC(C)COCC(CN(Cc1ccccc1)c1ccccc1)N1CCCC1` (stereo not given) showed a growth of 32.7%. For `COc1ccc(NC(=O)[C@H](C)NC(=O)OC(C)(C)C)cc1C(=O)Nc1cccc(-c2cc(=O)c3c(OC)c(OC)c(OC)cc3o2)c1`, the growth was 4.39% (active). Work on `C=C(Cl)C(=NC(C)(C)C)Nc1ccccc1C` yielded a growth of 39.2%. In the case of `CC1=C(C/C=C(\C)CCC[C@H](C)CCC[C@H](C)CCCC(C)C)C(=O)c2ccccc2C1=O`, the growth was 116%. For `CC(=O)c1ccc(Nc2nc(Cl)nc(Oc3c(Cl)cccc3Cl)n2)cc1`, the growth was 93.3%. `COc1cc(C)cc2oc3oc(=O)c(C(=O)c4cc5cc(Br)ccc5o4)cc3c(=O)c12` showed a growth of 107%. For `CNC(=O)c1cc(Cn2nc(C)c(NC(=O)Nc3ccc(Cl)c(C(F)(F)F)c3)c2C)ccn1`, the growth was 97.5%. In the case of `Cn1c(/C=C/[N+](=O)[O-])cc2ccccc21`, the growth was -36.6% (active). Molecule `COc1ccc2c(c1)C1=NN(C(=O)CO)[C@H](c3ccc(OC(F)(F)F)cc3)[C@@H]1CC2` has a growth of 117%. For `Cc1cc(O)cc(-c2c(-c3ccnc(-c4cccnc4)c3)cnn2C)c1`, the growth was 48.1%. With `CCN1CCN(C(=O)[C@]23CCC(C)(C)C[C@H]2C2=CC[C@@H]4[C@@]5(C)Cc6c([nH]c7ccccc67)C(C)(C)[C@@H]5CC[C@@]4(C)[C@]2(C)CC3)CC1` the growth was 84.7%.
